The campaign covered roughly 5,500 compounds. About 2,000 (36%) were called active. About 18% were inconclusive and are not listed. Cut-off read from the data, not from the text of the source: active = normalized growth mostly below about 0.91 (no sharp cut-off); inconclusive = no clear call, values can overlap the other calls; inactive = mostly above about 0.92. This is one part of the list.
Experiment: chemical genetic growth profiling, strain panel (AID 1159580);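 note: tested at 20 µM; growth read once vehicle control cultures reached saturation at 30 °C; 1 = growth at the plate median or of vehicle wells; lower values mean less growth of the strain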
Conditions: growth OD

Measured: normalized growth

O=C(OC1Cc2c(O)cc(O)cc2OC1c1cc(O)c(O)c(O)c1-c1c(C2Oc3cc(O)cc(O)c3CC2OC(=O)c2cc(O)c(O)c(O)c2)cc(O)c(O)c1O)c1cc(O)c(O)c(O)c1 (stereo not given)
active: S. cerevisiae deletion strains, locus YLR262C, strain YPT6 (second series), hits give low values 0.766 | S. cerevisiae deletion strains, locus YLR357W, strain rsc2, hits give low values 0.807 | S. cerevisiae deletion strains, locus YMR058W, strain fet3, hits give low values 0.338 | S. cerevisiae deletion strains, locus YMR231W, strain pep5, hits give low values 0.762 | S. cerevisiae deletion strains, locus YNL209W, strain ssb2, hits give low values 0.735 | S. cerevisiae deletion strains, locus YOR106W, strain vam3, hits give low values 0.648 | S. cerevisiae deletion strains, locus YPL051W, strain arl3, hits give low values 0.82
inactive: S. cerevisiae deletion strains, locus YJL187C, strain SWE1 (second series), hits give low values 1.01 | S. cerevisiae deletion strains, locus YJR043C, strain POL32, hits give low values 1.06 | S. cerevisiae deletion strains, locus YKL009W, strain mrt4, hits give low values 0.953 | S. cerevisiae deletion strains, locus YKL068W, hits give low values 1 | S. cerevisiae deletion strains, locus YKL085W, strain MDH1 (second series), hits give low values 0.991 | S. cerevisiae deletion strains, locus YKL085W, strain MDH1, hits give low values 0.991 | S. cerevisiae deletion strains, locus YKL160W, strain elf1, hits give low values 1 | S. cerevisiae deletion strains, locus YKL190W, strain CNB1, hits give low values 1 | S. cerevisiae deletion strains, locus YKR001C, strain vps1, hits give low values 0.961 | S. cerevisiae deletion strains, locus YKR026C, strain gcn3, hits give low values 1.02 | S. cerevisiae deletion strains, locus YKR091W, strain srl3, hits give low values 1.02 | S. cerevisiae deletion strains, locus YLL001W, strain dnm1, hits give low values 1.02 | S. cerevisiae deletion strains, locus YLL026W, hits give low values 1.02 | S. cerevisiae deletion strains, locus YLL041C, strain sdh2, hits give low values 1 | S. cerevisiae deletion strains, locus YLR027C, strain aat2, hits give low values 1.01 | S. cerevisiae deletion strains, locus YLR039C, strain RIC1, hits give low values 1.04 | S. cerevisiae deletion strains, locus YLR058C, strain SHM2, hits give low values 1.01 | S. cerevisiae deletion strains, locus YLR102C, strain apc9, hits give low values 0.988 | S. cerevisiae deletion strains, locus YLR221C, strain rsa3, hits give low values 0.995 | S. cerevisiae deletion strains, locus YLR258W, strain gsy2, hits give low values 0.993 | S. cerevisiae deletion strains, locus YLR262C, strain YPT6, hits give low values 0.99 | S. cerevisiae deletion strains, locus YLR268W, strain sec22, hits give low values 0.993 | S. cerevisiae deletion strains, locus YLR320W, strain mms22, hits give low values 0.981 | S. cerevisiae deletion strains, locus YLR330W, strain CHS5, hits give low values 0.993 | S. cerevisiae deletion strains, locus YLR342W, strain FKS1 (second series), hits give low values 1.1 | S. cerevisiae deletion strains, locus YLR342W, strain FKS1, hits give low values 0.98 | S. cerevisiae deletion strains, locus YLR370C, strain arc18, hits give low values 1.01 | S. cerevisiae deletion strains, locus YLR371W, strain rom2, hits give low values 0.979 | S. cerevisiae deletion strains, locus YLR384C, strain iki3, hits give low values 1 | S. cerevisiae deletion strains, locus YLR418C, strain cdc73, hits give low values 0.931 | S. cerevisiae deletion strains, locus YML016C, strain PPZ1, hits give low values 1.03 | S. cerevisiae deletion strains, locus YML032C, strain rad52, hits give low values 0.99 | S. cerevisiae deletion strains, locus YML120C, strain ndi1, hits give low values 1 | S. cerevisiae deletion strains, locus YML124C, strain tub3, hits give low values 0.992 | S. cerevisiae deletion strains, locus YMR078C, strain ctf18, hits give low values 0.981 | S. cerevisiae deletion strains, locus YMR125W, strain sto1, hits give low values 1.04 | S. cerevisiae deletion strains, locus YMR129W, hits give low values 1.02 | S. cerevisiae deletion strains, locus YMR205C, strain PFK2, hits give low values 0.974 | S. cerevisiae deletion strains, locus YMR223W, strain ubp8, hits give low values 0.995 | S. cerevisiae deletion strains, locus YMR307W, strain GAS1, hits give low values 1.08 | S. cerevisiae deletion strains, locus YNL067W, strain RPL9B, hits give low values 0.984 | S. cerevisiae deletion strains, locus YNL071W, strain lat1, hits give low values 1.02 | S. cerevisiae deletion strains, locus YNL153C, strain GIM3, hits give low values 1 | S. cerevisiae deletion strains, locus YNL233W, strain BNI4, hits give low values 0.964 | S. cerevisiae deletion strains, locus YNL248C, strain rpa49, hits give low values 1.01 | S. cerevisiae deletion strains, locus YNL250W, strain rad50, hits give low values 0.968 | S. cerevisiae deletion strains, locus YNL271C, strain bni1, hits give low values 0.964 | S. cerevisiae deletion strains, locus YNL298W, strain CLA4, hits give low values 0.979 | S. cerevisiae deletion strains, locus YNL307C, strain MCK1, hits give low values 0.979 | S. cerevisiae deletion strains, locus YNL322C, strain KRE1 (second series), hits give low values 1.05 | S. cerevisiae deletion strains, locus YNL322C, strain KRE1, hits give low values 0.998 | S. cerevisiae deletion strains, locus YNR049C, strain mso1, hits give low values 1.02 | S. cerevisiae deletion strains, locus YNR052C, strain pop2, hits give low values 0.969 | S. cerevisiae deletion strains, locus YOL006C, strain TOP1, hits give low values 0.885 | S. cerevisiae deletion strains, locus YOL012C, strain htz1 1.2 | S. cerevisiae deletion strains, locus YOL147C, strain pex11, hits give low values 0.987 | S. cerevisiae deletion strains, locus YOR001W, strain rrp6, hits give low values 0.997 | S. cerevisiae deletion strains, locus YOR061W, strain CKA2, hits give low values 1.03 | S. cerevisiae deletion strains, locus YOR069W, strain VPS5, hits give low values 1.02 | S. cerevisiae deletion strains, locus YOR070C, strain gyp1, hits give low values 0.975 | S. cerevisiae deletion strains, locus YOR080W, strain dia2, hits give low values 1.02 | S. cerevisiae deletion strains, locus YOR083W, strain WHI5, hits give low values 0.976 | S. cerevisiae deletion strains, locus YOR136W, strain idh2, hits give low values 0.972 | S. cerevisiae deletion strains, locus YOR144C, strain elg1, hits give low values 0.999 | S. cerevisiae deletion strains, locus YOR184W, strain ser1, hits give low values 0.982 | S. cerevisiae deletion strains, locus YOR265W, strain rbl2, hits give low values 0.984 | S. cerevisiae deletion strains, locus YOR270C, strain vph1, hits give low values 0.835 | S. cerevisiae deletion strains, locus YOR290C, strain snf2, hits give low values 0.985 | S. cerevisiae deletion strains, locus YOR316C, strain cot1, hits give low values 1 | S. cerevisiae deletion strains, locus YPL078C, strain atp4, hits give low values 1.01 | S. cerevisiae deletion strains, locus YPL106C, strain sse1, hits give low values 0.893 | S. cerevisiae deletion strains, locus YPL240C, strain hsp82, hits give low values 1.02 | S. cerevisiae deletion strains, locus YPR119W, strain clb2, hits give low values 0.999 | S. cerevisiae deletion strains, locus YPR141C, strain kar3, hits give low values 0.964 | S. cerevisiae deletion strains, locus YPR163C, strain tif3, hits give low values 0.987 | S. cerevisiae deletion strains, locus YPR167C, strain met16, hits give low values 0.986 | S. cerevisiae deletion strains, strain wtn01, hits give low values 0.994 | S. cerevisiae strains, strain wild type, hits give low values 1.01

From PubChem BioAssay AID1159580 (chemical genetic matrix, 2015)
